Assay results: PubChem BioAssay (NCATS)
Records with an inconclusive call do not appear. Entries that show only a call come without a potency. The source made the active and inactive calls. Calls come from the whole dose curve; as a rule, active = well fitted inhibition curve with a large enough effect; inconclusive = small, poorly fitted or top-dose-only effect; inactive = no such curve, though single readings can be large or run the other way.

Assays:
[1] = test system: Zika virus NS2B-NS3 protease (linked construct); test: Primary screen NINDS Rhodamine qHTS for Zika virus inhibitors (AID 1347160); note: nearly all actives have a fitted effect of over 55% in size
Outline: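 Kinetic fluorescence (Ex 480 nm, Em 540 nm) over 15 min with 1.5 microM Rhodamine110 peptide and 25 nM linked protease.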

[2] = Confirmatory screen NINDS Rhodamine qHTS for Zika virus inhibitors (AID 1347161);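 note: purified Zika NS2B-NS3 protease with linked NS2B cofactor domain and Rhodamine110 peptide substrate; series mostly up to about 110 µM; nearly all actives have a fitted effect of over 60% in size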
Outline: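 Purified NS2B-NS3 protease with the NS2B hydrophilic domain joined by a flexible linker (25 nM) in 10 mM Tris-HCl pH 8.0, 0.01% Tween 20, preincubated 15 min at RT with compound; Rhodamine110 peptide substrate 1.5 µM; fluorescence change over 15 min; 4-parameter Hill fit.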

[3] = test system: Zika virus NS2B-NS3 protease (linked); test: 384 well plate NINDS AMC confirmatory qHTS for Zika virus inhibitors (AID 1347163); conditions: Recombinant NS2B-NS3 protease, Ac-VKTGKR-AMC fluorescence; note: potency is the fitted concentration of half-maximal effect; nearly all actives have a fitted effect of over 50% in size
Outline: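 Linked protease 5/30/60 nM final; cpds up to 1 mM final, ~15 min preinc. Substrate Ac-VKTGKR-AMC 30 microM final. RT, dark, 25 min; FI ex 355/em 460; normalized to no-enzyme/no-inhibitor ctrls.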

COc1cc(C(=O)O[C@H]2[C@@H]3C=CO[C@@H](O[C@@H]4O[C@H](CO)[C@@H](O)[C@H](O)[C@H]4O)[C@@H]3[C@@]3(CO)O[C@@H]23)ccc1O
Potency [1]: inactive

C=C1[C@@H]2CC[C@@]3(C)[C@H](c4ccoc4)OC(=O)C[C@]13O[C@H]1CC(=O)C(C)(C)[C@H](C(OC(C)=O)C(=O)OC)[C@]12C (some centres undefined)
Potency [1]: inactive

O=C1OC2(c3cc(Br)c(O)cc3Oc3c2cc(Br)c(O)[c]3[Hg])c2ccccc21 (centres undefined)
Potency [2]: inactive

CN(C)[C@@H]1C(=O)C(C(N)=O)=C(O)[C@@]2(O)C(=O)C3=C(O)c4c(O)ccc(Cl)c4[C@@](C)(O)[C@H]3C[C@@H]12
Potency [3]: 562 nM (active)
